From ChEMBL document CHEMBL1961873, “Compounds: GSK PKIS; Assays: Nanosyn kinase panel” (2012) come the findings set out here.

The structures appear in SMILES notation.

Experiment [1] deals with Mast/stem cell growth factor receptor Kit (Homo sapiens) (UniProt P10721). To be noted: at 1 µM.
For experiment [2], the system named is Mast/stem cell growth factor receptor Kit (Homo sapiens), P10721 [D816V]. To be noted: at 0.1 µM.
Experiment [3] has the same test system. The settings on record: at 1 µM.
In experiment [4] the test system is Mast/stem cell growth factor receptor Kit (Homo sapiens), P10721 [T670I]. To be noted: at 0.1 µM.
The test system is the same in experiment [5]. To be noted: at 1 µM.
Experiment [6] deals with Mast/stem cell growth factor receptor Kit (Homo sapiens), P10721 [V560G]. The settings on record: at 0.1 µM.
Experiment [7] shares this test system. To be noted: at 1 µM.
Experiment [8] deals with Tyrosine-protein kinase Lck (Homo sapiens) (UniProt P06239). The settings on record: at 0.1 µM.
The target is the same in experiment [9]. To be noted: at 1 µM.
For experiment [10], the target named is Leukocyte tyrosine kinase receptor (Homo sapiens) (UniProt P29376). To be noted: at 0.1 µM.
Sequence of Leukocyte tyrosine kinase receptor (Homo sapiens) (P29376 whole entry): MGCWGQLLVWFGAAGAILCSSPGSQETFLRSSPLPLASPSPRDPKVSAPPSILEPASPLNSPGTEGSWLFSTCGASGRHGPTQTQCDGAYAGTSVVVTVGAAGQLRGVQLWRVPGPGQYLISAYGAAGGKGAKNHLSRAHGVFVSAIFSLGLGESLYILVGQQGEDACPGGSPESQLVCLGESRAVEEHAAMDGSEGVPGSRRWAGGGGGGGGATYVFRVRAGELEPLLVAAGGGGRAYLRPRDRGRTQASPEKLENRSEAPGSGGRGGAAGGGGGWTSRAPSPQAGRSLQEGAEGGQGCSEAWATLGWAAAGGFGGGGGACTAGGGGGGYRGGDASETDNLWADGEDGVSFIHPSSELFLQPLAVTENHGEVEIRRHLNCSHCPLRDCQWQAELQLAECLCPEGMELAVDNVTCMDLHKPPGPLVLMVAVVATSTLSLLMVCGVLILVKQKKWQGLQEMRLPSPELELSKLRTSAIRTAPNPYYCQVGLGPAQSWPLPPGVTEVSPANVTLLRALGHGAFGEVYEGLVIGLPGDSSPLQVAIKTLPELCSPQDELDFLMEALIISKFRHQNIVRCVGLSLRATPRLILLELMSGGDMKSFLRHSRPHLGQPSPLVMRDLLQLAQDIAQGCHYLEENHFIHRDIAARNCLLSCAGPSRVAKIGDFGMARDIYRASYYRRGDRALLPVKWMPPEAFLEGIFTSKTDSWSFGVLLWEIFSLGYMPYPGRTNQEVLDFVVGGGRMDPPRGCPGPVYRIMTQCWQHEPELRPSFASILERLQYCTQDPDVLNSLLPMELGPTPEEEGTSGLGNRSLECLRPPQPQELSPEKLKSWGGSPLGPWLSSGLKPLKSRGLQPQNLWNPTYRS

Sequence of Mast/stem cell growth factor receptor Kit (Homo sapiens), P10721 [V560G] (P10721 whole entry V560G): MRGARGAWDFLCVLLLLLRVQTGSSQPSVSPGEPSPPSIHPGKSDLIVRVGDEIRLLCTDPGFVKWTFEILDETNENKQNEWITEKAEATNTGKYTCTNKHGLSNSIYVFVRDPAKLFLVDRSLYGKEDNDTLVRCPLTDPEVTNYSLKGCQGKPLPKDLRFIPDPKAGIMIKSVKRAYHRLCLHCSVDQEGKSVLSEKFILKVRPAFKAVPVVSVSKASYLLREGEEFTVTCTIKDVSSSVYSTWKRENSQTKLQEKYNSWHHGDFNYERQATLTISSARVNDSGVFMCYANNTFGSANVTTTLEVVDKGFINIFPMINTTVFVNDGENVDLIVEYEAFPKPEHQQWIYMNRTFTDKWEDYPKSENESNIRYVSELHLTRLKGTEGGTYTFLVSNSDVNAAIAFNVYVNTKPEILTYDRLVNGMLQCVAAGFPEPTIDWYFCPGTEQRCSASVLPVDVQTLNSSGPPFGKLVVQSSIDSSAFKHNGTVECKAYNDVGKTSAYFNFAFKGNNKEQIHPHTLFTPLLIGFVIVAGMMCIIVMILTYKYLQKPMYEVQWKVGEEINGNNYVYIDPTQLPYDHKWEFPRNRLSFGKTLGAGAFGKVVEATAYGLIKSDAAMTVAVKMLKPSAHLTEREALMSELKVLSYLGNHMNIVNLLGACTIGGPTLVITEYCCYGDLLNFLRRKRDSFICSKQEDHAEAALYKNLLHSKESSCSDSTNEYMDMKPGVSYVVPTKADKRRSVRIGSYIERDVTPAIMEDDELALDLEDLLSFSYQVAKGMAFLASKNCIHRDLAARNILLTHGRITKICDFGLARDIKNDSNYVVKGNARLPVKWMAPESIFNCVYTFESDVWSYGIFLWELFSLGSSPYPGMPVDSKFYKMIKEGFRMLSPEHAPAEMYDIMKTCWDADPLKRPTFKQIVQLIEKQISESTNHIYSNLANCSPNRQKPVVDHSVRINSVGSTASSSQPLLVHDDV
Sequence of Tyrosine-protein kinase Lck (Homo sapiens) (P06239 2-509 limits assumed): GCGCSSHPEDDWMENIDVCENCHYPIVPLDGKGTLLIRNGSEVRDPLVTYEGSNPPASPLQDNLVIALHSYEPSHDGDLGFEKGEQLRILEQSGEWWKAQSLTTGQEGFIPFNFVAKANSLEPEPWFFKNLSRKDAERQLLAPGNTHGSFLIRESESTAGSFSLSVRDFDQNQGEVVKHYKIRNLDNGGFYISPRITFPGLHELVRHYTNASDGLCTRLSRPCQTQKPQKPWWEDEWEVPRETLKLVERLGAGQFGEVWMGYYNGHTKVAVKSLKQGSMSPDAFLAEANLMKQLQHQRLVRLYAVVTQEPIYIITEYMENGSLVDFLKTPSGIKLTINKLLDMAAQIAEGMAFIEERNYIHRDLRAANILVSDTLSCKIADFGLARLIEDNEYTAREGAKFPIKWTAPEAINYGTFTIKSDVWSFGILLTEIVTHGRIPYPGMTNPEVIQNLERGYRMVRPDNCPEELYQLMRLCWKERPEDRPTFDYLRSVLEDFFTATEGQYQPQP
Sequence of Mast/stem cell growth factor receptor Kit (Homo sapiens), P10721 [D816V] (P10721 whole entry D816V): as the sequence (P10721 whole entry V560G) above, with G560V, D816V counted along it
Sequence of Mast/stem cell growth factor receptor Kit (Homo sapiens) (P10721 whole entry): as the sequence (P10721 whole entry V560G) above, with G560V counted along it
Sequence of Mast/stem cell growth factor receptor Kit (Homo sapiens), P10721 [T670I] (P10721 whole entry T670I): as the sequence (P10721 whole entry V560G) above, with G560V, T670I counted along it

Regarding `CN(C)C(=O)O[C@@H]1CN[C@@H](C#Cc2cc3ncnc(Nc4ccc(OCc5cccc(F)c5)c(Cl)c4)c3s2)C1`, the inhibition in experiment [1] is -0.23%; in [2], 1.36%; in [3], -2.75%; in [4], -2.12%; in experiment [5], -2.74%; in experiment [6], 0.19%. Further, the inhibition in [7] stood at 4.14%; in [8], 1.89%; in experiment [9], 5.66%; in experiment [10], 0.9%.
As for `COc1ccc2ncnc(Nc3ccc(OCc4ccccc4)cc3)c2c1`, the inhibition in experiment [1] was 9.52%; in experiment [2], 2.81%; in [3], 0.98%; in experiment [4], 0.74%; in experiment [5], 2.49%; in experiment [6], -1.68%. Also, the inhibition in [7] was found to be 0.69%; in experiment [8], 1.39%; in experiment [9] it was 7.05%; in experiment [10] it was 2.27%.
Take `Cc1cc(Cl)cc2c1NC(=O)C2=NNc1ccc(S(N)(=O)=O)cc1`: the inhibition in experiment [1] was 12.9%; in experiment [2], 4.18%; in [3], -3.52%; in experiment [4], 2.4%; in [5], 3.29%; in experiment [6], 2.2%. Besides, the inhibition in experiment [7] was 7.35%; in [8] it was 1.9%; in experiment [9], 1.89%; in [10], 2.82%.
As for `CC(C)c1ccc(Nc2nccc(-c3cnn4ncccc34)n2)cc1`, the inhibition turned out to be 95.5% in experiment [1]; 2.6% in experiment [2]; 4.42% in experiment [3]; 19.5% in [4]; 81.3% in [5]; 17.7% in experiment [6]. Moreover, the inhibition in [7] amounted to 64%; in [8], 1.2%; in experiment [9], 3.47%; in experiment [10], 2.91%.
On to `NS(=O)(=O)c1ccc(Nc2cc(-c3cccc(O)c3)n[nH]2)cc1`, for which the inhibition is 83.7% in experiment [1]; 3.6% in [2]; 4.78% in [3]; 4.57% in experiment [4]; 4.81% in experiment [5]; 4.28% in experiment [6]. Also, the inhibition in [7] was 25.4%; in experiment [8] it was 1.64%; in experiment [9] it was 4.8%; in experiment [10] it was 2.99%.
For `Cc1ccc(C(=O)NC2CC2)cc1-c1ccc2[nH]ncc2c1`, the inhibition in experiment [1] is 9.73%; in experiment [2] it was -2.2%; in experiment [3], -3.32%; in [4], -2.37%; in experiment [5], -3.32%; in [6], 1.39%. The inhibition was 6.83% in experiment [7], -0.97% in experiment [8], 1.92% in [9] and -2.04% in [10].
Regarding `O=C1Nc2ccc(-c3cccnc3)cc2C1=Cc1cc(Br)c(O)c(Br)c1`, the inhibition was determined as 3.66% in experiment [1]; 3.44% in [2]; 2.96% in experiment [3]; 3.51% in experiment [4]; 0.52% in experiment [5]; 0.16% in [6]. The inhibition in [7] worked out at 2.16%; in experiment [8] it was 3.31%; in [9] it was 13.2%; in experiment [10], 4.94%.
Consider `COc1ccc(-c2nn3ncccc3c2-c2ccnc(Nc3cccc(C(F)(F)F)c3)n2)cc1`, for which the inhibition in experiment [1] is 26.5%; in experiment [2], 0.93%; in [3], 3.05%; in experiment [4], 3.67%; in experiment [5], 4.13%; in experiment [6] it was -1.16%. Also, the inhibition in experiment [7] was 7.05%; in experiment [8] it was 3.91%; in experiment [9] it was 20.3%; in [10] it was 2.17%.
On to `Oc1cccc(-c2nc(-c3ccccc3)[nH]c2-c2ccncc2)c1`, for which the inhibition in [1] was 8.38%; in [2] it was -0.23%; in [3] it was 6.52%; in [4] it was 2.52%; in experiment [5] it was 3.34%; in experiment [6], 1.61%. In addition, the inhibition in experiment [7] is 3.96%; in experiment [8], 4.47%; in experiment [9], 17.7%; in experiment [10] it was 3.98%.
For the compound `Nc1nccc(-c2c(-c3ccc(F)cc3)nn3cc(C(F)(F)F)ccc23)n1`, the inhibition was 1.1% in [1]; 1.51% in experiment [2]; -0.82% in [3]; -0.08% in experiment [4]; -0.07% in [5]; 1.43% in [6]. In addition, the inhibition in [7] is 0.2%; in experiment [8], 2.62%; in experiment [9], 4.27%; in [10] it was 1.83%.
Take `O=C(Nc1ccc(Oc2ccc3[nH]c(NC(=O)c4ccco4)nc3c2)cc1)Nc1cc(C(F)(F)F)ccc1F`: the inhibition was 92.1% in experiment [1]; -0.77% in [2]; -1.72% in experiment [3]; 12.6% in experiment [4]; 79.5% in [5]; 25.1% in experiment [6]. Moreover, the inhibition is 72.9% in experiment [7], 1% in [8], 38.8% in [9] and 0.05% in experiment [10].
For `Nc1nccc(-c2c(-c3ccc(F)cc3)ncn2CCCN2CCOCC2)n1`, the inhibition in experiment [1] is 11.4%; in experiment [2], 5.23%; in experiment [3], 5.35%; in experiment [4], 5%; in experiment [5] it was 0.35%; in experiment [6] it was -0.56%. Also, the inhibition in experiment [7] was 1.5%; in experiment [8], 2.05%; in [9] it was 7.4%; in experiment [10] it was 2.33%.
`CS(=O)(=O)Nc1cccc(-c2ccc3c(NC(=O)C4CC4)n[nH]c3c2)c1`: the inhibition was -3.67% in [1]; 1.45% in experiment [2]; 0.35% in experiment [3]; -1.01% in experiment [4]; -2.29% in experiment [5]; 0.19% in experiment [6]. Further, the inhibition stood at 0.6% in [7], 1.99% in experiment [8], 6.14% in experiment [9] and 1.68% in experiment [10].
For `Cc1cc(-c2ccccn2)cc(C)c1/C=C/c1cncc(-c2nn[nH]n2)c1`, the inhibition is 6.45% in [1]; 0.82% in [2]; -1.39% in experiment [3]; 5.04% in experiment [4]; 0.22% in experiment [5]; -3.07% in [6]. For the same compound, the inhibition in [7] is -1.86%; in [8], 4.47%; in [9] it was 12.1%; in experiment [10], 4.42%.
As for `FC(F)(F)c1ccc(-c2nn3ncccc3c2-c2ccnc(Nc3ccc4c(c3)OCCO4)n2)cc1`, the inhibition in [1] was 41.4%; in [2], -0.4%; in experiment [3], 4.93%; in experiment [4], 0.89%; in experiment [5] it was 6.31%; in experiment [6], 9.1%. Moreover, the inhibition in [7] worked out at 21.1%; in experiment [8], 6.41%; in experiment [9], 42.5%; in experiment [10] it was 1.18%.
Turning to `C[C@@H](Oc1cc(-n2cnc3ccc(OCC4CCN(C)CC4)cc32)sc1C(N)=O)c1ccccc1C(F)(F)F`, the inhibition in experiment [1] was 0.09%; in experiment [2], -2%; in [3] it was -1.63%; in [4] it was -0.04%; in experiment [5], 0.36%; in [6] it was 2.2%. Moreover, the inhibition is 4.85% in experiment [7], 5.2% in [8], 33.8% in [9] and -0.86% in experiment [10].
For `COc1cc2ncnc(Nc3ccc4c(cnn4Cc4ccccc4)c3)c2cc1OC`, the inhibition in [1] was 9.47%; in experiment [2] it was 1.06%; in experiment [3] it was 2.79%; in experiment [4], 2.31%; in [5], 2.58%; in experiment [6], -3.09%. Moreover, the inhibition in [7] amounted to 2.41%; in experiment [8], 19.5%; in experiment [9], 61.1%; in [10], 2.67%.
